# Reference: PubChem BioAssay (NCATS)
# Records with an inconclusive call do not appear. Where a call stands in place of a potency, no number is given. The source made the active and inactive calls. Calls come from the whole dose curve; as a rule, active = well fitted curve in the direction sought with a large enough effect; inconclusive = small, poorly fitted or top-dose-only effect, or another doubt; inactive = no such curve, though single readings can be large; an effect the other way counts as inactive or inconclusive.
# Assays:
# [1] = qHTS to identify inhibitors of the type 1 interferon - major histocompatibility complex class I in skeletal muscle: primary screen against the NCATS LOPAC collection (AID 1347405); settings: iHSKM muscle cells, IFN-b-induced MHC-I HiBiT luminescence, 24 h; series mostly up to 45.9 µM;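 note: human myoblasts with HiBiT tag on endogenous HLA-B stimulated by IFN-beta; lytic HiBiT luminescence reporting HLA-B protein level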; note: potency is the fitted concentration of half-maximal effect
# Summary of the method: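 HLA-B HiBiT myoblasts, IFN-b 4 ng/ml, dexamethasone-free medium; compounds 7-pt 1:4.3 titration, top 46 uM final; 24 h at 37 C; Nano-Glo HiBiT lytic reagent, 10 min RT, luminescence.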
# [2] = qHTS for inhibitors of adenylyl cyclases using a fission yeast platform: a pilot screen against the NCATS LOPAC library (AID 1347410); settings: S. pombe CHP2027, fbp1-GFP fluorescence, 18 h, yeast expressing mammalian AC9 and human GNAS; series mostly up to 57.5 µM
# Summary of the method: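 GFP from fbp1-GFP reporter, read by Acumen laser cytometry, indicates AC inhibition in fission yeast expressing AC9, GNAS and PDE4D2. Cells grown 18 h in the dark at 30C with compounds, final up to 57 uM.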
# [3] = Validation qHTS assay for inhibitors of Activation Induced Cytidine Deaminase (AID): UDG Counterscreen signal (AID 1347427); settings: biochemical UDG counterscreen, fluorescence signal; series mostly up to 115 µM
# Summary of the method: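 Fluorescence at 560 nm excitation, 665 nm emission reports UDG signal after 250 mM NaOH (2x) addition and 30 min. Enzymes (AID 1 uM, UDG 2 U/mL, at 4/3x) preincubated 10 min with compound, then 4 h with 4x 250 nM DJC20/DJC23 substrate at room temperature.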
# [4] = molecular target: Single-stranded DNA cytosine deaminase (Homo sapiens) (UniProt Q9GZX7); experiment: Validation qHTS assay for inhibitors of Activation Induced Cytidine Deaminase (AID): AID signal (AID 1347429); settings: Recombinant AID, FRET ssDNA deamination with UDG, fluorescence; series mostly up to 115 µM
# Single-stranded DNA cytosine deaminase (Homo sapiens), sequence (Q9GZX7 whole entry, looked up): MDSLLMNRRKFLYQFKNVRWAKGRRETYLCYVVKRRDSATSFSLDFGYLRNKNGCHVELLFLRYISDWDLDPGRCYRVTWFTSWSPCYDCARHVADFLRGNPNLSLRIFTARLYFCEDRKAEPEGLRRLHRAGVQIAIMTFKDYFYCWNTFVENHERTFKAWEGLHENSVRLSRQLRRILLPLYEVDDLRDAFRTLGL
# Summary of the method: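 AID+UDG coupled FRET deamination; cpds up to 114 uM final; DJC20/DJC23 substrate, 4 hr RT; NaOH stop, 30 min RT; read Ex 540/Em 590.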
# [5] = Primary qHTS for inhibitors of La Crosse Virus (LACV) - induced cell death in SH-SY5Y cells (AID 1508616); settings: SH-SY5Y LACV cytopathicity rescue, ATP luminescence, 6 d; series mostly up to 9.63 µM;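 note: top concentration of the series differs between compounds; higher means more rescue of cells from virus-induced death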
# Summary of the method: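 Cytopathicity rescue screen: compounds pinned onto SH-SY5Y cells, which are then infected with LACV (MOI 0.01) and held 6 days at 37C. Percent activity is scaled between infected DMSO control and uninfected DMSO control.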
# [6] = qHTS for Inflammasome Signaling Inhibitors: IL-1-beta AlphaLISA screen against the NCATS CANVASS Library (AID 1347379); settings: THP-1 LPS/ATP, IL-1B AlphaLISA secretion, 16 h; at 57.5 µM (top of the series) unless noted;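 note: human THP-1 cells primed with LPS then triggered with ATP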
# Summary of the method: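 THP-1, 1 hr compound pre-incubation, then LPS 250 ng/mL + ATP 1.25 mM (final); 16 hr total with compound; IL-1B AlphaLISA, ex 680/em 615 nm; 11-point qHTS, up to 57.5 uM final.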
# [7] = qHTS for Antimalaria activity screened against the NCATS CANVASS Library (AID 1347380);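 note: Plasmodium falciparum strain Dd2 asexual parasites grown in red blood cells; nearly all actives have a fitted effect of over 40% in size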; settings: P. falciparum Dd2 growth, SYBR Green fluorescence, 72 h; series mostly up to 28.7 µM
# Summary of the method: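 SYBR Green fluorescence (ex 485, em 535 nm) read after saponin/Triton lysis and 18 h further incubation; Dd2 asexual blood-stage parasites, 72 h compound exposure, 11-pt concentration series, 2.5% hematocrit, 0.3% parasitemia.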
# [8] = Inflammasome Signaling qHTS Counterscreen: IL-1-beta AlphaLISA counterscreen against the NCATS CANVASS Library (AID 1347381); settings: Purified IL-1beta AlphaLISA signal interference counterscreen; series mostly up to 57.5 µM;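 note: cell-free check with purified IL-1β in medium and no THP-1 cells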
# Summary of the method: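 Here, no cellular stimulation occurs; compounds in an 11-point series meet 4 pg purified IL-1-beta directly. Bead-based AlphaLISA detection follows (1 h acceptor/antibody, then 30 min donor, dark, room temperature), with excitation at 680 nm.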
# [9] = Cytotoxicity qHTS for assessment of Hepg2 cells membrane integrity screened against the NCATS CANVASS Library (AID 1347387); settings: HepG2 LDH release (CytoTox-ONE) fluorescence, 5 h; series mostly up to 91.4 µM
# Summary of the method: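 LDH release read by fluorescence (560 nm ex/590 nm em) after CytoTox-ONE addition and 10 min RT; signal tracks lysed cells. HepG2, 2000 cells/well, plated overnight; compound 5 hr, 37C, 5% CO2, final 0.59 nM - 46 uM, 11 points.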
# [10] = qHTS for Activators of p53 Stress Response Pathway screened against the NCATS CANVASS Library (AID 1347388); settings: p53RE-bla HCT-116, beta-lactamase reporter, 16 h; series mostly up to 91.4 µM
# Summary of the method: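 Beta-lactamase reporter driven by p53 response elements in HCT-116 cells, read as the 460 nm/530 nm emission ratio after CCF4 loading, following 16 h of exposure to an 11-point series. Cell viability was measured in the same wells by CellTiter-Glo luminescence.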
# [11] = qHTS assay for small molecule disruptors of mitochondrial membrane potential screened against the NCATS CANVASS Library (AID 1347389); settings: HepG2 mitochondrial membrane potential, m-MPI red/green ratio, 1.5 h; series mostly up to 91.4 µM; note: nearly all actives have a fitted effect of over 60% in size
# Summary of the method: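 Red/green fluorescence ratio read-out: J-aggregates ex 540/em 590 nm, monomers ex 490/em 535 nm. HepG2, 1 hr compound treatment, then 30 min Mito-MPS dye at 37C. 11-pt qHTS concentration series.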
# [12] = Secretion counterscreen for inhibitors of the SERCaMP assay screened against the NCATS CANVASS Library (AID 1347390); settings: SH-SY5Y constitutive GLuc secretion, luminescence, 20 h; series mostly up to 76.6 µM;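 note: light from luciferase secreted into medium read as a measure of general secretion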
# Summary of the method: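 Counterscreen for secretory-pathway interference: after 4 h attachment, SH-SY5Y-GLuc cells were exposed 20 hours to compounds (final 0.001 - 77 uM), then coelenterazine added and GLuc luminescence recorded; Brefeldin A served as control.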
# [13] = qHTS for activators of Nrf2/ARE signaling pathway screened against the NCATS CANVASS Library (AID 1347391); settings: ARE-bla HepG2, beta-lactamase reporter, 16 h; series mostly up to 91.4 µM; note: nearly all actives have a fitted effect of over 60% in size
# Summary of the method: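 HepG2 ARE-bla; cpd 11-pt qHTS, 16 h 37C/5% CO2; CCF4 substrate 2 h RT; read ex 405 / em 460 + 530 nm. Viability by CellTiter-Glo luminescence, 30 min RT.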
# [14] = qHTS for activators of dead-cell proteases activity screened against the NCATS CANVASS Library (AID 1347392); settings: HepG2 cytotoxicity, dead-cell protease luminescence, 5 h; series mostly up to 91.4 µM;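 note: luminescence from protease leaking out of membrane-damaged cells cleaving impermeant substrate; rising signal means more cytotoxicity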
# Summary of the method: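 Luminescent dead-cell protease readout (AAF-aminoluciferin, 15 min, room temperature) after 5 h compound treatment of HepG2 cells (2000/well, pre-attached 18 h). Eleven concentrations.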
# [15] = Vero-766 cells viability qHTS against the NCATS CANVASS Library: Counterscreen for Zika virus inhibition assay (AID 1347394); settings: Vero 766 viability, CellTiter-Glo luminescence, 72 h; series mostly up to 91.4 µM; note: nearly all actives have a fitted effect of over 60% in size
# Summary of the method: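 CellTiter Glo luminescence measured cytotoxicity after 72 h at 37C in uninfected Vero 766 cells, plated at 1000 cells/well. Compounds were applied in an 11-point series. Wells without cells defined 100% inhibition.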
# [16] = qHTS for inhibitors of Wild type Zika virus screened against the NCATS CANVASS Library (AID 1347396); settings: Vero cells, Zika virus CPE, CellTiter-Glo, 72 h; series mostly up to 91 µM;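 note: ATP luminescence of surviving cells so rescue from viral cell killing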
# Summary of the method: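 Protection against wild-type Zika cytopathic effect is measured in African green monkey Vero 766 cells exposed to an 11-point compound series. Surviving cells are quantified by CellTiter Glo luminescence after 72 h.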
# [17] = Viability qHTS for inhibitors of the SERCaMP assay screened against the NCATS CANVASS Library (AID 1347400); settings: SH-SY5Y SERCaMP cells viability, CellTiter-Glo, 48 h; series mostly up to 92.2 µM; note: nearly all actives have a fitted effect of over 70% in size
# Summary of the method: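 CellTiter-Glo luminescence readout after 48 h compound exposure (11-pnt qHTS series) of SH-SY5Y-GLuc SERCaMP MJH297 cells seeded at 1000 cells/well; bortezomib positive control.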
# [18] = qHTS to identify inhibitors of the type 1 interferon - major histocompatibility complex class I in skeletal muscle: primary screen against the NCATS Mechanism Interrogation Plate v5.0 (MIPE) Libary (AID 1347411); settings: iHSKM cells + IFN-b, HiBiT-tagged MHC-I luminescence, 24 h; series mostly up to 45.8 µM; note: nearly all actives have a fitted effect of over 65% in size
# Summary of the method: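 HLA-B HiBit myoblasts, dexamethasone-free medium + 4 ng/ml IFN-b, 24 h compound, 11-pt 1:3 from 46 uM final. Readout: Nano-Glo HiBiT lytic luminescence after 10 min lysis, RT.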
structure (smiles),measurement,setting,value
COc1ccc(NC(=O)c2ccc(-c3ccc(-c4noc(C)n4)cc3C)cc2)cc1N1CCN(C)CC1,Potency,[1],25.1 µM (active)
same,outcome,[2],inactive
same,Potency,[3],inactive
same,Potency,[4],inactive
OC[C@H]1O[C@H](n2cnc3c(N[C@H]4CCC[C@@H]4O)ncnc32)[C@H](O)[C@@H]1O,Potency,[1],inactive
same,outcome,[2],inactive
same,Potency,[3],inactive
same,Potency,[4],inactive
same,Potency,[5],inactive
O=c1oc(Cl)c(Cl)c2ccccc12,Potency,[1],inactive
same,outcome,[2],inactive
same,Potency,[3],inactive
same,Potency,[4],inactive
CC(=O)NCCc1c[nH]c2ccc(O)cc12,outcome,[6],inactive
same,outcome,[7],inactive
same,outcome,[8],inactive
same,outcome,[9],inactive
same,outcome,[10],inactive
same,outcome,[11],inactive
same,outcome,[12],inactive
same,outcome,[13],inactive
same,outcome,[14],inactive
same,outcome,[15],inactive
same,outcome,[16],inactive
same,outcome,[17],inactive
same,Potency,[1],inactive
same,outcome,[2],inactive
same,Potency,[3],inactive
same,Potency,[4],inactive
same,Potency,[5],inactive
CCCc1c(OCCCOc2ccc(OCC(=O)O)cc2)ccc(C(C)=O)c1O,Potency,[1],inactive
same,outcome,[2],inactive
same,outcome,[18],inactive
same,Potency,[3],inactive
same,Potency,[4],inactive
same,Potency,[5],inactive
CN1CCN(c2nc3cc(C(F)(F)F)ccc3n3cccc23)CC1,Potency,[1],inactive
same,outcome,[2],inactive
same,Potency,[3],inactive
same,Potency,[4],inactive
NC(=O)CNCCC(c1ccccc1)c1ccccc1,Potency,[1],inactive
same,outcome,[2],inactive
same,Potency,[3],inactive
same,Potency,[4],inactive
COc1ccc2c(c1)c(CC(=O)O)c(C)n2Cc1ccc(Cl)cc1,Potency,[1],inactive
same,outcome,[2],inactive
same,Potency,[3],inactive
same,Potency,[4],inactive
same,Potency,[5],inactive
N=C(N)SCCc1cnc[nH]1,Potency,[1],inactive
same,outcome,[2],inactive
same,Potency,[3],inactive
same,Potency,[4],inactive
same,Potency,[5],inactive
CC(=O)[C@H]1CCC2C3CC=C4C[C@@H](OS(=O)(=O)O)CC[C@]4(C)C3CC[C@@]21C (stereo partly drawn),Potency,[1],inactive
same,outcome,[2],inactive
same,Potency,[3],inactive
same,Potency,[4],inactive
same,Potency,[5],inactive
CN1C2CCC1CC(OC(c1ccccc1)c1ccccc1)C2 (stereo not drawn),Potency,[1],inactive
same,outcome,[2],inactive
same,Potency,[3],inactive
same,Potency,[4],inactive
